This is a sample that favours compounds with a hit; in the whole collection about 2.4% have one here.
TGFb SMAD3 inh – qHTS for Inhibitors of TGF-b | HepG2 CAGA-GFP TGF-b/SMAD3 reporter, GFP fluorescence, 18 h; TGF-beta stimulated, 500 pg/mL final | Potency, µM (doses to about 46.1 µM), inactives show top-dose activity, negative = inhibition, actives largely listed as inhibitors | 410,000 compounds, 1.2% hits; further: on the % scale 0 is the no-effect control and ±100 the full control effect; nearly all actives have a fitted effect of over 65% in size
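GFP signal (ex488/em500-530) from TGF-beta-stimulated HEPG2 CAGA-GFP cells, 500 pg/mL final, 18 h at 37 degrees C in DMEM plus 1% FBS, normalized to unstimulated and DMSO-stimulated controls.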
Anesthetic bind – qHTS Assay for Identification of Novel General Anesthetics | AID 485281, 2010 | Ferritin light chain (Equus caballus), P02791 | 350,000 compounds, 0.074% hits | Potency, µM (series often up to 77.5 µM), inactives show top-dose activity change, negative = displacement, actives largely listed as inhibitors | apoferritin/1-aminoanthracene competitive binding, fluorescence; further: on the % scale 0 is the no-effect control and ±100 the full control effect; nearly all actives have a fitted effect of over 20% in size
Target sequence (P02791 2-175 limits assumed): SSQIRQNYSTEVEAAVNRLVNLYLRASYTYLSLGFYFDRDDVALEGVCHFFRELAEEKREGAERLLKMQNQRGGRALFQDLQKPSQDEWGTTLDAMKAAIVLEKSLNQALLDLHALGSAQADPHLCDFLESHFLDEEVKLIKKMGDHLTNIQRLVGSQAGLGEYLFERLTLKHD
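Horse-spleen apoferritin (10 uM) was mixed with 50% saturated 1-aminoanthracene in PBS, exposed to compounds for 10 min at room temperature, and read for fluorescence (ex 380 nm, em 535 nm). Competitive displacement was fitted with a four-parameter Hill equation.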
HepG2 viability – qHTS for Inhibitors of TGF-b: Cytotox Counterscreen; HepG2 CAGA-GFP viability, ATP luminescence, 18 h; Potency, µM (titrated, usually from 46.1 µM), without a hit: top-dose activity change, negative = cytotoxicity, usual class: cytotoxic; 410,000 compounds, 0.76% hits; AID 588856, 2011
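HepG2 CAGA-GFP cells (1000/well, DMEM with 1% FBS) received compound, then TGF-beta at 500 pg/mL final, and were incubated 18 hours at 37 degrees C. Viability was read by CellTiter-Glo luminescence. Media-only wells were set as complete cell-killing and DMSO as no toxicity.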
ATXN viability – Viability Counterscreen for Primary qHTS for Inhibitors of ATXN expression; 400,000 compounds, 0.49% hits; S2 cells (HEK-293 line with an ATXN2-luciferase reporter) viability, CellTiter-Fluor protease fluorescence, 24 h; Potency, µM (titrated, usually from 56.7 µM), actives largely listed as cytotoxic; further: nearly all actives have a fitted effect of over 40% in size
ATXN2 expr inh – Primary qHTS for Inhibitors of ATXN expression | HEK-293 ATXN2-luciferase reporter, luminescence, 24 h | Potency, µM (series often up to 57 µM), inactives show at the top dose activity change, negative = inhibition, hits mostly inhibitors | 360,000 compounds, 0.72% hits; further: on the % scale 0 is the no-effect control and ±100 the full control effect; nearly all actives have a fitted effect of over 55% in size
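qHTS (up to 57 uM final) was run with 24 h compound exposure of reporter cells at 37 °C. Each well was multiplexed: SteadyGlo luminescence measured ATXN2-luciferase expression after a fluorogenic Gly-Phe-AFC viability readout (25 uM final).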
* = called active by the depositor; i = inactive; ? = inconclusive; nt = not tested or not shown; [ ] = dose if it differs, or a comment. The call rests on the fitted dose curve; in most records, active means well fitted curve in the direction sought with a large enough effect; inconclusive means small, poorly fitted or top-dose-only effect, or another doubt; inactive means no such curve, though single readings can be large; an effect the other way counts as inactive or inconclusive. Potency means the concentration at half of the fitted maximal effect.

SMILES | TGFb SMAD3 inh | Anesthetic bind | HepG2 viability | ATXN viability | ATXN2 expr inh
CCOC(=O)c1ccc(NC(=O)C(CC)Sc2nc3ccncc3[nH]2)cc1 (stereo not drawn) | -9.3% | -6.5% | -18.2% | ? | 10.2%
O=C(CCc1ccccc1)NC1(Cc2ccccc2)CCN(CCCc2ccccc2)C1=O (stereo not drawn) | 12.6µM* | nt | -22.6% | ? | ?
CC1CCCCN1C(=O)Nc1cccc(Cl)c1 (stereo not drawn) | -0.4% | 22.4µM* | -5.9% | i | 8.6%
Cc1ccc(C)c(NC(=O)c2nc(S(=O)(=O)Cc3ccc(F)cc3)ncc2Cl)c1 | 3.55µM* | 65.4% | 3.55µM* | nt | nt
Cc1cccc(N=Nc2ccc(O)c3ncccc23)c1 | ? | -10.7% | -9.8% | 10µM* | -27.9%
CCN1/C(=C/c2ccc3cccc(C)c3[n+]2CC)Sc2ccccc21 | 263.9% | ? | 14.1µM* | ? | ?
CCOC(=O)c1ccc(NC(=O)CCc2c(C)nc3c(c(C)nn3C(C)(C)C)c2C)cc1 | ? | -13.4% | -17.9% | i | ?
N=C(N)c1ccc(OCCCOc2ccc(C(=N)N)cc2Br)c(Br)c1 | nt | nt | nt | i | nt
COc1cccc(NC(=S)NC(C)c2ccc(OC)c(OC)c2)c1 (stereo not drawn) | -2.1% | -9.7% | 17.8% | i | -17.3%
O=c1c(Cl)c2oc3ccccc3nc-2c2ccccc12 | 5.01µM* | -3.7% | -48.0% | i | -2.9%[11.3 µM]
C/C(=N/NC(=O)CN(c1ccccc1)S(=O)(=O)c1ccccc1)c1ccccc1O | 7.08µM* | 2.5% | 5.62µM* | ? | nt
Cc1ccc([N+](=O)[O-])cc1S(=O)(=O)Nc1ccc(C(=O)N2CCN(C(=O)c3ccco3)CC2)cc1 | -1.8% | nt | -11.9% | i | 5.7%
O=C(C=Cc1ccccc1O)c1ccccc1O | ? | nt | 22.4µM* | ? | -24.2%
COc1cc(/C=C/c2cccc[n+]2C)ccc1OCC(=O)Nc1ccccc1C | 0.9% | -5.1% | -3.0% | i | -1.4%
Cc1ccc(Cl)cc1NC(=S)NCCCSC1CCCCC1 | 11.2µM* | -8.2% | -44.9% | i | -10.2%
COc1ccc(Nc2sc(C(=O)Nc3cccc(Cl)c3)c(N)c2C(=O)Nc2ccccc2OC)cc1 | nt | -11.8% | nt | nt | nt
CCCCn1c(=N)n(CCOc2ccc(C)cc2)c2ccccc21 | ? | -15.3% | -97.4% | ? | ?
Nc1nc(Nc2ccccc2)nc2ccccc12 | 5.9% | -21.6% | -57.0% | i | 45.8%
CCOCCOC(=O)/C=C/c1ccc(OC)cc1 | nt | nt | nt | i | 28.2%
CCN(CC(=O)NCc1ccc(F)cc1)CC(O)COCc1cccc(OC)c1 (stereo not drawn) | 12.6µM* | -16.0% | -40.8% | i | -1.7%
CCN(CC)CCSc1nnc2c3cc(C)ccc3n(Cc3ccccc3)c2n1 | ? | -22.6% | -30.3% | 15.8µM* | ?
O=Cc1cc(N=Nc2ccccc2Cl)ccc1O | ? | ? | -16.7% | 33.6µM* | -32.4%
CCOc1cc(C2c3c(n[nH]c3C)C(=O)N2c2ccc(C)cc2)ccc1O (stereo not drawn) | -7.2% | -13.8% | -14.2% | i | 41.5%
COc1ccccc1CCNc1ncnc2nc[nH]c12 | 23.7% | nt | -15.6% | nt | nt
CC1(C)CC2(C)OC(=N)C1(C#N)C2(C#N)C#N (stereo not drawn) | 15.8µM* | 6.9% | 15.6% | ? | ?
SMILES | TGFb SMAD3 inh | Anesthetic bind | HepG2 viability | ATXN viability | ATXN2 expr inh
CN1CCN(c2ccccc2NC(=O)c2ccc([N+](=O)[O-])o2)CC1 | ? | -2.4% | 2.51µM* | ? | ?
Cc1c(C(=O)N/N=C/c2cccnc2)sc(N)c1C#N | 10µM* | 0.4% | 6.31µM* | i | 2.1%
CCCCCCCC/C=C\CCCCCCCC(=O)N[C@H](CO)Cc1ccc(O)cc1 | nt | -18.3% | nt | nt | nt
O=C(CNC(=O)OCc1ccccc1)NCC(=O)N1CCCC1C(=O)OCc1ccccc1 (stereo not drawn) | ? | -8.1% | 11.2µM* | i | -11.9%
COc1ccc(S(=O)(=O)NCC(c2ccco2)N2CCN(c3ccccc3F)CC2)cc1OC (stereo not drawn) | 0.0% | -4.9% | -1.9% | nt | nt
Cc1c(Cl)cccc1-n1c(SCC(=O)NCc2ccccc2)nc2n[nH]c(C)c2c1=N | 11.2µM* | -13.8% | -60.2% | nt | nt
CCOc1ccc2[nH]c3c(N4CCc5ccccc5C4)ncnc3c2c1 | ? | 3.9% | -80.1% | ? | -63.9%
CCCN(CC(=O)Nc1cc(C)on1)CC(=O)Nc1ccccc1C | -0.9% | nt | 1.6% | i | 9.0%
CCN(CC)CC(=O)Nc1c(C)cccc1C(=O)OC | nt | nt | nt | i | 2.2%
COc1ccc(-c2nc3ccc(C)cn3c2Cc2ccccc2)cc1OC | ? | nt | -42.9% | 28.2µM* | ?

Compound activity from PubChem BioAssay.
